The panel holds about 79,000 compounds, 15% with a hit somewhere; the sample as a whole holds those more often. Active and inactive are the calls of the source. Rule as the data show it: active = growth inhibition above about 70%; inactive = the rest.
Assays:
[1] = NCI Yeast Anticancer Drug Screen. Data for the rad52 strain (AID 147);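 also: 0% = growth of vehicle-treated control cultures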; settings: S. cerevisiae rad52 mutant growth inhibition, stronger effect = higher value
How it was run: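 Here a repair-compromised yeast strain receives each compound; its growth is then quantified and normalised to vehicle-only controls.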

[2] = NCI Yeast Anticancer Drug Screen. Data for the wt1 strain (AID 149);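 also: 0% = growth of vehicle-treated wt1 cultures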; settings: S. cerevisiae wt1 strain (SPY 50644) growth inhibition, stronger effect = higher value
How it was run: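 Compounds are added to wt1 yeast cultures. Growth is then measured. Inhibition is expressed relative to vehicle-treated controls.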

[3] = NCI Yeast Anticancer Drug Screen. Data for the rad50EPP+ strain (AID 151);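 also: 0% = growth of vehicle-treated control cultures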; settings: S. cerevisiae rad50 mutant strain, stronger effect = higher value
How it was run: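 Read-out is yeast growth inhibition relative to vehicle; cells used were the rad50EPP+ strain.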

[4] = NCI Yeast Anticancer Drug Screen. Data for the mgt1 strain (AID 153); settings: S. cerevisiae mgt1 mutant growth inhibition, stronger effect = higher value
How it was run: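 Measured: inhibition of mgt1 yeast growth by compound, normalized to vehicle-treated cultures.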

[5] = NCI Yeast Anticancer Drug Screen. Data for the rad50 strain (AID 155);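 also: 0% = growth of vehicle-only cultures of the same strain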; settings: S. cerevisiae rad50 strain growth inhibition, stronger effect = higher value
How it was run: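 Inhibition values express reduced yeast growth in compound-treated cultures relative to vehicle-treated controls.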

[6] = NCI Yeast Anticancer Drug Screen. Data for the mec2-1 strain (AID 157); settings: S. cerevisiae mec2-1 strain, stronger effect = higher value
How it was run: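 Using mec2-1 yeast: add compound, measure growth, express inhibition versus vehicle-treated cultures.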

[7] = NCI Yeast Anticancer Drug Screen. Data for the rad14 strain (AID 159);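 also: 0% = growth of vehicle-treated control cultures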; settings: S. cerevisiae rad14 strain growth inhibition, stronger effect = higher value
How it was run: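 A mutant yeast strain defective in DNA damage repair is treated with compound; inhibition of its growth is scored against untreated, vehicle-exposed cultures.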

[8] = NCI Yeast Anticancer Drug Screen. Data for the CLN2oe strain (AID 163);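 also: 0% = growth of vehicle-only control cultures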; settings: S. cerevisiae CLN2oe strain, stronger effect = higher value
How it was run: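 Whole-cell yeast growth assay. A strain engineered for altered cell-cycle control received compound, and inhibition relative to vehicle-treated cultures was recorded.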

[9] = NCI Yeast Anticancer Drug Screen. Data for the cln2 rad14 strain (AID 165);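 also: 0% = growth equal to vehicle treated cultures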; settings: S. cerevisiae cln2 rad14 strain, stronger effect = higher value
How it was run: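 Yeast strain cln2 rad14, bearing defects in cell cycle control and DNA repair, serves as the test system; values reflect growth inhibition compared with vehicle.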

[10] = NCI Yeast Anticancer Drug Screen. Data for the bub3 strain (AID 167); settings: S. cerevisiae bub3 mutant strain, stronger effect = higher value
How it was run: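 Steps: expose the mutant yeast strain to compound; grow alongside vehicle-treated cultures; measure growth; express inhibition against the vehicle cultures.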

[11] = NCI Yeast Anticancer Drug Screen. Data for the wt2 strain (AID 169);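 also: 0% = growth of vehicle-treated yeast cultures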; settings: S. cerevisiae wt2 strain growth inhibition, stronger effect = higher value
How it was run: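 Treated yeast vs. vehicle-treated yeast: growth inhibition determined.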

[12] = NCI Yeast Anticancer Drug Screen. Data for the mlh1 strain (AID 171);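 also: 0% = growth of vehicle-treated control cultures of the same strain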; settings: S. cerevisiae mlh1 strain growth inhibition, stronger effect = higher value
How it was run: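 A yeast strain with a defined genetic lesion serves as the test organism. Cultures receive compound or vehicle, and growth is measured.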

[13] = NCI Yeast Anticancer Drug Screen. Data for the mlh1 rad18 strain (AID 175); settings: S. cerevisiae mlh1 rad18 strain growth inhibition, stronger effect = higher value
How it was run: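 Steps: expose repair-defective yeast to compound; measure growth; express inhibition against vehicle-treated controls.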

[14] = NCI Yeast Anticancer Drug Screen. Data for the rad18 strain (AID 177); settings: S. cerevisiae rad18 mutant growth inhibition, stronger effect = higher value
How it was run: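 Measured value is growth inhibition of a yeast strain bearing a DNA repair alteration, referenced to vehicle-treated cells.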

[15] = NCI Yeast Anticancer Drug Screen. Data for the sgs1 mgt1 strain (AID 161);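 also: 0% = growth of cultures given vehicle only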; settings: S. cerevisiae sgs1 mgt1 strain, stronger effect = higher value
How it was run: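 Compounds are added to genetically altered yeast, and growth is compared with cultures given vehicle alone to give percent inhibition.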

[16] = NCI Yeast Anticancer Drug Screen. Data for the sgs1 strain (AID 173);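 also: 0% = growth of vehicle-only control cultures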; settings: S. cerevisiae sgs1 mutant, stronger effect = higher value
How it was run: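 A genetically defined yeast mutant is incubated with the test compound, and its growth is compared to that of the same strain given vehicle.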

[17] = at 5.0 µM (retest, dose inferred, filed as 0.5)
[18] = at 50.0 µM (retest, dose inferred, filed as 5.0)

Measured: growth inhibition

Cc1csc(=S)n1OC(=O)NC1CCCCC1
active: [1]; at 11.0 µM 99% | [1]; at 33.0 µM 99% | [1]; at 100.0 µM 99% | [2]; at 3.7 µM 97% | [2]; at 11.0 µM 99% | [2]; at 33.0 µM 100% | [2]; at 100.0 µM 99% | [3]; at 3.7 µM 99% | [3]; at 11.0 µM 99% | [3]; at 33.0 µM 99% | [3]; at 100.0 µM 99% | [4]; at 3.7 µM 99% | [4]; at 11.0 µM 100% | [4]; at 33.0 µM 100% | [4]; at 100.0 µM 99% | [5]; at 3.7 µM 98% | [5]; [17] 94% | [5]; at 11.0 µM 99% | [5]; at 33.0 µM 98% | [5]; [18] 98% | [5]; at 50.0 µM 92.5% | [5]; at 100.0 µM 98% | [6]; at 3.7 µM 93% | [6]; at 11.0 µM 99% | [6]; at 33.0 µM 93% | [6]; [18] 99% | [6]; at 50.0 µM 94.2% | [6]; at 100.0 µM 95% | [7]; at 3.7 µM 96% | [7]; at 11.0 µM 99% | [7]; at 33.0 µM 99% | [7]; at 100.0 µM 98% | [8]; at 3.7 µM 99% | [8]; at 11.0 µM 100% | [8]; at 33.0 µM 100% | [8]; at 100.0 µM 100% | [9]; [17] 83% | [9]; [18] 98% | [9]; at 50.0 µM 92.2% | [10]; at 3.7 µM 99% | [10]; [17] 99% | [10]; at 11.0 µM 99% | [10]; at 33.0 µM 100% | [10]; [18] 97% | [10]; at 50.0 µM 91.8% | [10]; at 100.0 µM 99% | [11]; at 3.7 µM 97% | [11]; at 11.0 µM 99% | [11]; at 33.0 µM 99% | [11]; at 100.0 µM 99% | [12]; at 3.7 µM 99% | [12]; at 11.0 µM 100% | [12]; at 33.0 µM 99% | [12]; at 100.0 µM 98% | [13]; [17] 97% | [13]; [18] 98% | [13]; at 50.0 µM 92.1% | [14]; at 3.7 µM 94% | [14]; at 11.0 µM 98% | [14]; at 33.0 µM 98% | [14]; at 100.0 µM 98%
inactive: [1]; at 1.2 µM -54% | [1]; at 3.7 µM 63% | [2]; at 1.2 µM -5% | [3]; at 1.2 µM -23% | [4]; at 1.2 µM 18% | [5]; at 1.2 µM -2% | [6]; at 1.2 µM -11% | [6]; [17] -3% | [7]; at 1.2 µM -8% | [8]; at 1.2 µM -6% | [10]; at 1.2 µM 3% | [11]; at 1.2 µM -23% | [12]; at 1.2 µM 8% | [14]; at 1.2 µM -11%

CCCC/C([O-])=C1/C(=O)N(c2ccccc2)N=C1C.CCCC/C([O-])=C1/C(=O)N(c2ccccc2)N=C1C.[Cu+2]
inactive: [1]; at 1.2 µM 1% | [1]; at 3.7 µM 2% | [1]; at 11.0 µM 2% | [1]; at 33.0 µM 1% | [1]; at 100.0 µM -2% | [2]; at 1.2 µM 0% | [2]; at 3.7 µM -1% | [2]; at 11.0 µM -2% | [2]; at 33.0 µM -2% | [2]; at 100.0 µM -3% | [3]; at 1.2 µM -1% | [3]; at 3.7 µM 0% | [3]; at 11.0 µM -1% | [3]; at 33.0 µM -2% | [3]; at 100.0 µM 0% | [4]; at 1.2 µM -2% | [4]; at 3.7 µM -1% | [4]; at 11.0 µM 0% | [4]; at 33.0 µM 0% | [4]; at 100.0 µM -5% | [5]; at 1.2 µM 1% | [5]; at 3.7 µM 2% | [5]; [17] 28% | [5]; at 11.0 µM 2% | [5]; at 33.0 µM 1% | [5]; [18] 48% | [5]; at 50.0 µM -7.7% | [5]; at 100.0 µM 0% | [6]; at 1.2 µM -3% | [6]; at 3.7 µM -3% | [6]; [17] 10% | [6]; at 11.0 µM -6% | [6]; at 33.0 µM 1% | [6]; [18] 29% | [6]; at 50.0 µM -6.8% | [6]; at 100.0 µM -6% | [7]; at 1.2 µM 0% | [7]; at 3.7 µM 0% | [7]; at 11.0 µM -1% | [7]; at 33.0 µM -2% | [7]; at 100.0 µM -2% | [15]; [17] -2% | [15]; [18] 42% | [15]; at 50.0 µM -13.3% | [9]; [17] 27% | [9]; [18] 44% | [9]; at 50.0 µM 32.3% | [10]; at 1.2 µM -1% | [10]; at 3.7 µM -1% | [10]; [17] 26% | [10]; at 11.0 µM -4% | [10]; at 33.0 µM -2% | [10]; [18] 48% | [10]; at 50.0 µM -1% | [10]; at 100.0 µM -5% | [11]; at 1.2 µM 0% | [11]; at 3.7 µM 0% | [11]; at 11.0 µM -1% | [11]; at 33.0 µM -2% | [11]; at 100.0 µM -3% | [12]; at 1.2 µM 0% | [12]; at 3.7 µM -3% | [12]; at 11.0 µM -2% | [12]; at 33.0 µM -3% | [12]; at 100.0 µM -2% | [16]; at 1.2 µM 0% | [16]; at 3.7 µM -1% | [16]; at 11.0 µM -2% | [16]; at 33.0 µM -1% | [16]; at 100.0 µM -1% | [13]; [17] 6% | [13]; [18] 8% | [13]; at 50.0 µM -20.8% | [14]; at 1.2 µM -3% | [14]; at 3.7 µM -4% | [14]; at 11.0 µM -1% | [14]; at 33.0 µM -5% | [14]; at 100.0 µM -3%
